Most compounds without a hit are left out; they make up all but 1.2% or so of the library.
HTT aggregate – mutant huntingtin aggregation inhibition | PC12 HttQ103-GFP aggregates, Acumen cytometry, 40 h | Potency, µM (highest dose often 46.1 µM), usual class: inhibitors | actives 1.1% (n = 220,000) | AID 1688; also: nearly all actives have a fitted effect of over 60% in size
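Compounds (qHTS titration) were added to PC12 cells expressing an ecdysone-driven HTT exon 1 Q103–GFP fusion after induction with 100 nM tebufenozide. Aggregate formation was measured as GFP objects in cell lysates.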
GLA inh pH 4.5 – inhibitors of human alpha-galactosidase A at pH 4.5; activity change, negative = inhibition, % at 105 µM; P06280; purified enzyme, 4-MU-alpha-Gal fluorescence, pH 4.5; 230,000 tested, under 10 active
Target sequence (P06280 whole entry, looked up): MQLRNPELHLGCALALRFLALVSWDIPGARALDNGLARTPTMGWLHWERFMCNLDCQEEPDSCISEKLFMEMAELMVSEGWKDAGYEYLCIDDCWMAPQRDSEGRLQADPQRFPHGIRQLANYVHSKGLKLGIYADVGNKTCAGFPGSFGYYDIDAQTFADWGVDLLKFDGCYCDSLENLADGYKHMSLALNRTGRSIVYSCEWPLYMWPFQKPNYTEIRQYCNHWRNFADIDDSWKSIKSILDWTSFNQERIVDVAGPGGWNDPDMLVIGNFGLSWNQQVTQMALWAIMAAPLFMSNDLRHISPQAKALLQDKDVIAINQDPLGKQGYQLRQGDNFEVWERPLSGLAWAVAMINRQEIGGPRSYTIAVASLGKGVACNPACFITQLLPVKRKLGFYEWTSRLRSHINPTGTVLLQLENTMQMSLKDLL
GLA spleen mod – inhibitors or activators of human alpha-galactosidase in spleen homogenate | actives 0.008% (n = 240,000) | P06280 | Potency, µM (doses to about 80 µM), usual class: inhibitors | human spleen homogenate, 4MU-alpha-Gal fluorescence, 40 min
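qHTS titration in buffer at pH 5.0. Alpha-galactosidase activity in spleen homogenate was measured via 4-methylumbelliferone release from 1 mM fluorogenic substrate after 40 min at 37C and a pH 10 stop. AC50 came from Hill fits of control-normalized data.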
ERK EGF block – EGF-driven ERK pathway inhibition; HEK293-V1b, EGF-stimulated phospho-ERK AlphaScreen; Potency, µM (doses to about 11.5 µM), usual class: inhibitors; actives 0.41% (n = 130,000); also: nearly all actives have a fitted effect of over 55% in size
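Readout: AlphaScreen signal for phosphorylated ERK in lysed HEK293 cells stably expressing V1b. Stimulus 25 nM EGF, 5 min, following 30 min compound exposure. Data scaled to DMSO basal and full EGF activation.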
HTT ATP protect – cytoprotection in Huntington HTT-Q103 PC12 cell model. PC12 HTT-Q103 induced, cytoprotection, ATP luminescence, 40 h. Potency, µM (series often up to 56.4 µM), actives largely listed as activators. actives 0.14% (n = 230,000); also: nearly all actives have a fitted effect of over 45% in size
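Huntington model: PC12 line, ecdysone-inducible HTTQ103 exon1–GFP, tebufenozide 100 nM. Test articles in a dose series. Endpoint luminescence from cellular ATP.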
Of the large screens only hits and unclear results are named; the others gave an inactive call. Calls follow the shape of the dose curve; as a rule, active = well fitted curve in the direction sought with a large enough effect; inconclusive = small, poorly fitted or top-dose-only effect, or another doubt; inactive = no such curve, though single readings can be large; an effect the other way counts as inactive or inconclusive.

CCn1c(=O)c2c(cnn2C)c2ccccc21	HTT aggregate 8.91µM (no result: ERK EGF block)
O=C(Nc1ccc(Cl)cc1)Nc1cc([N+](=O)[O-])ccc1F	HTT aggregate 20µM
CC(=O)c1c(C)[nH]c(C(=O)OCCCCN2C(=O)c3ccccc3C2=O)c1C	HTT aggregate 2.8µM (no result: ERK EGF block)
CC(C)CCn1c(-c2nonc2N)nc2ccccc21	HTT aggregate 11.2µM
CCn1cc(C2=NOC(C(=O)Nc3c(C)nn(Cc4ccc(F)cc4)c3C)C2)c(C)n1 (centres undefined)	none (no result: ERK EGF block)
COc1ccc(N2CCN(c3ncnc4c3[nH]c3ccccc34)CC2)cc1	HTT aggregate inconclusive (no result: ERK EGF block)
c1ccc(Nc2ccccc2Nc2ccccn2)nc1	HTT ATP protect inconclusive
CC1=C(C(=O)OCc2ccc3c(c2)OCO3)C(c2ccccc2)NC(=O)N1 (centres undefined)	HTT aggregate 2.8µM (no result: ERK EGF block)
Nc1c(C(=O)Nc2ccc(S(=O)(=O)N3CCCC3)cc2)sc2nc3ccc(OC(F)(F)F)cc3cc12	HTT aggregate inconclusive
O=C(N/N=C/c1cc2c3c(c1O)CCCN3CCC2)c1ccccc1O	HTT aggregate 0.89µM, ERK EGF block inconclusive (no result: HTT ATP protect)
CC#CCN1c2ccccc2[C@]23C[C@@H](C(=O)OC)N(S(=O)(=O)c4ccc(C)cc4)C2=NC(C(=O)OC)=C(C(=O)OC)[C@H]13	none (no result: HTT aggregate, ERK EGF block)
Fc1ccc2[nH]c3c(N4CCN(c5ccccc5)CC4)ncnc3c2c1	HTT aggregate 22µM (no result: ERK EGF block)
CO[C@H]1OC[C@@]2(C)[C@@H]3C4=C(CN2C(=O)OC(C)(C)C)[C@H](C)[C@H](CO)[C@H](CO)[C@H]4CC[C@H]13	none (no result: HTT aggregate)
COc1cccc(-c2ccc3ncnc(NCc4cccs4)c3c2)c1	ERK EGF block 28µM (no result: HTT aggregate)
COC(=O)C(C(C)=O)C1c2ccccc2C=C(C)N1C(=O)OC (centres undefined)	HTT ATP protect inconclusive (no result: HTT aggregate, ERK EGF block)
C=C1C(=O)O[C@@H]2[C@@H]1CC/C(C)=C\CC[C@@]1(C)O[C@H]21	HTT aggregate 14µM, HTT ATP protect inconclusive
Cc1nc2ccccc2nc1OCc1ccccc1	none
O=C(/C=C/c1cccc2ccccc12)c1ccncc1	ERK EGF block inconclusive
CC(C)=NOc1cc(NC(=O)CCl)cc([N+](=O)[O-])c1	HTT aggregate 3.2µM (no result: HTT ATP protect)
Cc1ccc(NC(=O)c2ccccc2NS(=O)(=O)c2ccc(F)cc2)cc1S(=O)(=O)N1CCCCC1	HTT aggregate 2.5µM
Cc1ccc(S(=O)(=O)N2CCc3nc(-c4ccccc4)c4c(c3C2)CO[C@@H](C)C4)cc1	none (no result: HTT aggregate, ERK EGF block)
CC(C)(C)c1ccc(CSc2nnc(-c3ccccn3)n2Cc2ccco2)cc1	HTT aggregate 14µM (no result: ERK EGF block)
O=C(/C=C/c1ccc(Cl)cc1)Nc1ccc(CN2CCOCC2)cc1	ERK EGF block inconclusive
CCOC(=O)N1CCN(c2ncnc3c2[nH]c2ccc(F)cc23)CC1	HTT aggregate 7.1µM (no result: ERK EGF block)
NNC(=O)c1sc2nc(N3CCOCC3)c3c(c2c1N)CCCC3	ERK EGF block inconclusive
Brc1ccc2ncnc(Nc3ccc(N4CCOCC4)cc3)c2c1	HTT aggregate 8.9µM (no result: ERK EGF block)
CC(=O)c1c(C)[nH]c(C(=O)OCc2ccccc2)c1C	ERK EGF block inconclusive (no result: GLA inh pH 4.5)
COc1ccc2c(c1)OC/C(=C\c1ccc(OC)c(O)c1)C2=O	ERK EGF block inconclusive, HTT ATP protect 6.3µM (no result: HTT aggregate)
C[N+]1(C)CCc2cc3c(cc2[C@@H]1[C@@H]1C(=O)Oc2c1ccc1c2OCO1)OCO3	HTT ATP protect inconclusive (no result: HTT aggregate)
Brc1ccc(CSc2nnc(-c3ccccn3)n2Cc2ccco2)cc1	none (no result: ERK EGF block)
Nc1nnc(Cc2ccc(Cl)c(Cl)c2)s1	HTT aggregate 5.6µM (no result: ERK EGF block)
O=c1[nH]c(=O)n(-c2ccc(F)cc2)c2c1C(C(F)(F)F)(C(F)(F)F)N=C(c1ccc(F)cc1)N2	HTT aggregate 3.2µM
O=C1C=CC2=C3c4cc(O)c(O)cc4C[C@@]3(O)COC2=C1O	none (no result: HTT aggregate, GLA inh pH 4.5, GLA spleen mod, ERK EGF block)
OC[C@@H]1O[C@@H](n2cnc3c(NCCc4ccccc4)ncnc32)[C@@H](O)[C@H]1O	none (no result: HTT aggregate, GLA inh pH 4.5, GLA spleen mod, ERK EGF block)
COc1ccccc1-c1cc(C(=O)N2CCc3ccccc3C2)no1	none (no result: HTT aggregate, GLA inh pH 4.5, GLA spleen mod, ERK EGF block)
CC(=O)c1ccc(C2C=CC(O)C(CO)O2)cc1 (centres undefined)	none (no result: HTT aggregate, GLA inh pH 4.5, ERK EGF block)
N#CC(=C(/N)Sc1ccccc1N)/C(C#N)=C(\N)Sc1ccccc1N	none (no result: HTT aggregate, GLA inh pH 4.5, ERK EGF block)
N#C/C(C(N)=O)=c1/ccc2c(c1)N1C3=C(CCCC3)CC3CCCCC31N=2 (centres undefined)	ERK EGF block 7.9µM
CCC(=O)Nc1cc(SCCO)cc([N+](=O)[O-])c1	none (no result: ERK EGF block)
CN1Cc2c(N3CCOCC3)nc3sc(C(=O)c4ccc(Br)cc4)c(N)c3c2CC1(C)C	ERK EGF block 35.5µM
O=c1cc(O)cc(/C=C\c2ccc(O)c(O)c2)o1	none (no result: HTT aggregate, GLA inh pH 4.5, GLA spleen mod, ERK EGF block)
N=c1c2c(n(Cc3ccccc3)c3c1CCC3)CCC2	HTT aggregate 8.91µM (no result: ERK EGF block)
CS(=O)(=O)N1CCC2(CCCN(C(c3ccccc3)c3ccccc3)C2)CC1	ERK EGF block inconclusive (no result: HTT aggregate, GLA inh pH 4.5)
Cc1nc2ccccc2n1C(=O)c1ccccc1[N+](=O)[O-]	HTT aggregate 0.141µM (no result: HTT ATP protect)
C/C(=N\NC(N)=S)C1C2C3CC4C5CC(C42)C1C53 (centres undefined)	HTT ATP protect 11µM
CC(C)c1ccc(/C=C/C(=O)Nc2ccc(CN3CCOCC3)cc2)cc1	ERK EGF block 35.5µM
Cc1ccc2c(c1)-c1c(ssc1=S)C(C)(C)N2C(=O)c1ccco1	ERK EGF block 13µM
O=C(Nc1n[nH]c(C2CCCCC2)n1)C1CCCCC1	HTT aggregate 4.47µM (no result: ERK EGF block)
CC(=O)c1c(C)[nH]c(C(=O)COc2cc(C)ccc2C(C)C)c1C	HTT aggregate 1µM (no result: ERK EGF block)
CC(C)(C)c1ccc(C(=O)CCCN2CCC(OC(c3ccccc3)c3ccccc3)CC2)cc1	HTT aggregate inconclusive (no result: GLA inh pH 4.5, GLA spleen mod, ERK EGF block)
Cc1ccc2c(c1)S/C(=C/c1ccc[n+](C)c1)N2CCO	none
